# BoNT A protease – inhibitors of Botulinum neurotoxin A light chain protease; inhibition, % at 10 µM; AID 588499; multiplex microsphere protease substrate cleavage, flow cytometry; 360,000 compounds, 0.17% hits; note: plate controls were buffer without enzyme for full effect and enzyme alone for no effect
# Autofluor counter – flagged as autofluorescent in microsphere protease counterscreen. compound autofluorescence counterscreen, microsphere flow cytometry; hits give high values. fluorescence intensity (concentration not given with the values). 360,000 compounds, 3.1% hits. AID 624483; in the data active = fluorescence intensity above about 16000; inconclusive = no clear call, values can overlap the other calls
# CCHF vOTU inh – CCHFV vOTU protease inhibition. Pep-AMC fluorescence. inhibition, % at 11.5 µM. 370,000 compounds, 0.55% hits. AID 651958; in the data active = inhibition above about 30%; note: 0% = vehicle wells with enzyme and 100% = no enzyme wells
# BoNT F protease – inhibitors of Botulinum neurotoxin F light chain protease; Multiplex microsphere protease cleavage assay, flow cytometry; AID 588497; 360,000 compounds, 0.22% hits; inhibition, % at 10 µM; in the data active = inhibition above about 35%, passing the limit was not always enough; inconclusive = no clear call, values can overlap the other calls; note: plate controls were buffer without enzyme for full effect and enzyme alone for no effect
# Anthrax LF inh2 – inhibitors of Bacillus anthracis lethal factor protease | P15917 | multiplex microsphere protease cleavage assay, LF | inhibition, % at 10 µM | 360,000 compounds, 0.12% hits; note: plate controls were buffer without enzyme for full effect and enzyme alone for no effect
# Target sequence (P15917 whole entry, looked up): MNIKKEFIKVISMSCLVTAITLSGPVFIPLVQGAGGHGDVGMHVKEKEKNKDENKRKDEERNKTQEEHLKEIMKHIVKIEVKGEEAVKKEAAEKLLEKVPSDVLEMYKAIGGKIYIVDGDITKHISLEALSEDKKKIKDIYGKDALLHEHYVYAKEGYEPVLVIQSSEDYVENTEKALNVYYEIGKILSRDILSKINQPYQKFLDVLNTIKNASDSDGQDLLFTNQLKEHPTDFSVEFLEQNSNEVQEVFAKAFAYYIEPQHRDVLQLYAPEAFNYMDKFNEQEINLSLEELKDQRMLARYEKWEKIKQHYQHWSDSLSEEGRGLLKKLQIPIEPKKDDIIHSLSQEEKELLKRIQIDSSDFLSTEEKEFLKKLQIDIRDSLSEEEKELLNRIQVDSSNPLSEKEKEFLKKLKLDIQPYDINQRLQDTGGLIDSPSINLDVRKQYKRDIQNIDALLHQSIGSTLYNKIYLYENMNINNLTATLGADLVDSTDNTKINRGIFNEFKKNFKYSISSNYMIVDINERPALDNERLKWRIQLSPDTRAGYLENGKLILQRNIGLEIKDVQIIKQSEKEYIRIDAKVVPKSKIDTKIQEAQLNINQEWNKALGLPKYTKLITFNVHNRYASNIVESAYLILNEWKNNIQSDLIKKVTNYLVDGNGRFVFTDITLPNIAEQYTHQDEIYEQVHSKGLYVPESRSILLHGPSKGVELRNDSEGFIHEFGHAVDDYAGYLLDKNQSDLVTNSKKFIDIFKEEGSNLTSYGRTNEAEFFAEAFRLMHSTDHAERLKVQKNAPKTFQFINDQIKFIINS
# SARS 3CLpro inh – SARS-CoV 3CLpro protease inhibition. inhibition, % at 6 µM. recombinant SARS-CoV 3CLpro, quenched FRET peptide cleavage. 290,000 compounds, 0.14% hits. P0C6X7; in the data active = inhibition above about 12%
# Active calls of the source: *; ? = inconclusive; / = no result shown. Hits are enriched below; roughly 3.9% of the tested compounds scored in any of these assays. Cut-off read from the data, not from the text of the source, unless noted: active = inhibition above about 30%; inconclusive = no clear call, values can overlap the other calls; inactive = below that.
SMILES,BoNT A protease,Autofluor counter,CCHF vOTU inh,BoNT F protease,Anthrax LF inh2,SARS 3CLpro inh
N#CC1=C(N)Oc2n[nH]c(-c3ccccc3)c2C1c1cccc(OC(=O)N2CCOCC2)c1 (centres undefined),-2.4,16755*,1.1,-6.1,-4.0,4.6
O=C(CC(C(=O)N1CCc2ccccc21)n1ccnc1)NCc1cccnc1 (centres undefined),-0.5,11226,-11.7,0.2,-5.0,0.0
Cc1ccc(-c2nnc(SCC(=O)Nc3ccc(S(=O)(=O)N4CCCCCC4)cc3)o2)cc1,1.1,9547,-6.7,10.7,1.2,-1.8
O=CN(Cc1ccco1)C1(C(=O)NC2CCCCC2)CCCCC1,?,22071*,0.8,0.2,-5.1,0.7
O=C(c1ccccc1)c1ccc(OCCn2cnc3ccccc3c2=O)cc1,0.4,2890,13.0,21.7,2.0,5.3
COC(=O)C[C@H]1CC[C@H]2[C@H](COc3ccc(NS(=O)(=O)c4ccccc4C)cc3C(=O)N2C)O1,/,/,1.4,/,/,/
COc1ccccc1C(C(=O)NC1CCCCC1)N(C(=O)c1csnn1)C1CC1 (centres undefined),-0.5,3968,-9.3,-12.3,5.3,-1.1
O=C(NCCc1ccc(F)cc1)c1cccc2c1C(=O)c1ccc(N3CCC(Cc4ccccc4)CC3)cc1S2(=O)=O,22.0,8857,/,30.5,40.7*,/
CNC(=S)NNC(=O)CCn1nc(C)c(Br)c1C,1.0,10858,-6.7,9.5,0.5,3.9
O=C(Nc1nc(-c2ccccc2)cs1)c1cccc([N+](=O)[O-])c1,-3.1,20697*,2.1,-5.8,-3.0,8.7
COc1ccc(NS(=O)(=O)c2ccc3c(c2)CCC(=O)N3)c(OC)c1,-0.2,16726*,/,-1.2,1.5,-2.7
Cc1cc(C(C)(C)C)nc2[nH]n(-c3ccccc3)c(=O)c12,-3.8,20895*,0.7,-6.9,0.7,-3.9
Cc1nc2scc(-c3cccs3)c2c(=O)[nH]1,-4.2,25937*,-0.6,-6.9,-1.3,2.6
COc1ccc(OCCC(=O)OCc2c(C)noc2C)cc1,-0.2,3556,3.8,-8.1,-1.0,-1.1
CC(=O)c1cc(NC(=O)c2cccc(C(F)(F)F)c2)c(=O)oc1/C=C/N(C)C,?,23755*,-1.2,-12.2,-1.1,2.6
O=C(Nc1ccccc1)c1cccnc1N1CCCC1,?,17182*,-4.7,-7.0,-4.9,5.0
Cn1c(=O)c2c(nc(NCc3ccc4c(c3)OCO4)n2Cc2ccccc2Cl)n(C)c1=O,-2.8,17237*,-1.4,-7.0,-1.3,1.0
CCOC(=O)c1ccccc1NC(=O)c1cc2sccc2n1C,1.5,22752*,-3.1,1.7,-1.1,-5.5
FC(F)(F)c1cc(C(F)(F)F)c2ccc(N3CCOCC3)nc2n1,-1.7,4107,-11.5,-39.3,7.1,0.5
CN(C)CCNC(=S)Nc1cccc(Cl)c1,-1.1,23002*,-3.5,-1.5,-0.9,8.9
CCOC(=O)[C@]12CCC=C1N(CCC1=CCCCC1)C(=O)[C@H](CC(=O)NCc1ccc(OC)c(OC)c1)C2,1.0,6027,5.3,-13.3,3.7,/
COc1cccc2cc(-c3nnc(SCC(=O)Nc4cc(C(F)(F)F)ccc4Cl)n3N)oc12,-2.1,23578*,-3.3,-3.0,3.0,2.4
CC(C)C[C@@H]1CC2=C(C(=O)OC(C)(C)O2)[C@H](c2ccc(Cl)cc2)O1,-0.6,4316,17.3,-6.9,-9.3,/
COc1ccc(OC)c(NC(=O)C2CCN(C(=O)C3CC(=O)N(c4ccc(C)cc4)C3)CC2)c1 (centres undefined),1.1,3525,11.1,2.2,5.2,-4.7
CC(C)c1cc(C(=O)N(C2CCCCC2)C2CCCCC2)no1,/,/,10.7,/,/,/
SMILES,BoNT A protease,Autofluor counter,CCHF vOTU inh,BoNT F protease,Anthrax LF inh2,SARS 3CLpro inh
Cn1nc(C(=O)Nc2ccc3c(c2)OCCO3)cc1C(=O)O,-0.2,4352,/,-0.5,-7.1,1.2
O=C1OC(N2CCN(Cc3ccccc3)CC2)c2ccccc21 (centres undefined),-1.2,?,-0.6,-13.9,-14.6,-8.4
COc1ccc(-c2csc(N(CCc3ccc(OC)c(OC)c3)C(=O)COc3ccccc3)n2)cc1,?,19913*,16.9,-1.6,-1.9,-2.9
COc1cc(F)ccc1-c1cc(C(=O)NCc2ccc(F)cc2)[nH]n1,-0.9,3033,3.0,0.9,3.3,/
CSc1ccccc1C(=O)NCCCOC(C)C,4.0,21738*,/,1.3,0.4,8.4
CC1=C(C(=O)Nc2cccc(C(=O)NC3CCCCC3C)c2)SCCO1 (centres undefined),-2.6,5883,-3.4,-3.6,-0.1,-0.5
O=C(O)c1ccccc1CSc1nc2ccccc2[nH]1,-3.5,4972,9.2,-9.4,-3.2,-1.7
COc1cccc(-c2nnc3n2N=C(C(C)(C)C)CS3)c1,-0.1,23357*,13.1,-1.6,1.5,0.7
O=C(COc1ccccc1F)Nc1nnc(-c2ccncc2)s1,0.9,5917,-7.2,-2.2,-1.7,-4.1

# Screening results deposited in PubChem BioAssay by several laboratories.
